# Experimental data from PubChem BioAssay (EPA / NIEHS).
# Some structures have more than one record in an assay (separate samples or runs), and their calls can disagree. Activity calls are given as the source filed them. The calls were made as follows: active = hit-call score of the fitted dose curve at least 0.9, where 1 is the maximum; inactive = score below 0.9.
# Experiment: ATG_GRE_CIS: Attagene CIS-FACTORIAL HepG2 Assay for human Glucocorticoid Response Elements (GRE) (AID 2282947)
# Conditions: HepG2 GRE cis-reporter, Attagene multiplex mRNA; actives raise or lower the signal
# Experimental: ATG_CIS is a cell-based, multiplexed-readout assay that uses HepG2, a human liver cell line, with measurements taken at 24 hours after chemical dosing in a 24-well plate.ATG_GRE_CIS is one of 52 assay component(s) measured or calculated from the ATG_CIS assay. It is designed to make measurements of mRNA induction, a form of inducible reporter, as detected with fluorescence intensity signals by Reverse transcription polymerase chain reaction (RT-PCR) and Capillary electrophoresis technology.Data from the assay component ATG_GRE_CIS was analyzed into 1 assay endpoint. This assay endpoint, ATG_GRE_CIS, was analyzed with bidirectional fitting relative to DMSO as the negative control and baseline of activity. Using a type of inducible reporter, measures of mRNA for gain or loss-of-signal activity can be used to understand the reporter gene at the transcription factor-level as they relate to the gene NR3C1. Furthermore, this assay endpoint can be referred to as a primary readout, because this assay has produced multiple assay endpoints where this one serves a reporter gene function. To generalize the intended target to other relatable targets, this assay endpoint is annotated to the nuclear receptor intended target family, where the subfamily is steroidal.
# Human liver HepG2 cells are transiently transfected with multiple reporter transcription units (MRTUs) in 6-well plates using FuGene 6 reagent (Roche; 3 ml FuGene/1 mg DNA). The MRTU constructs are regulated by a cis-regulating element (promoter). […] A major difference between the CIS and TRANS system is that in CIS activities of endogenous TFs are measured, whereas the TRANS assay evaluates changes in activities of exogenous, chimeric NR-Gal4 proteins. […] At the end of 24 hour incubation, total RNA was isolated using TriZol reagent (Invitrogen). The isolated RNA is then reverse-transcribed using oligo(dT) primer and Mo-MLV reverse transcriptase (Invitrogen) with DNAse I (Ambion) treatment for 30 min. The one-tenth of the produced cDNA was amplified by PCR using Taq DNA polymerase (Invitrogen) and two reporter sequence-specific primers. The PCR products were fluorescently labeled by primer extension with 6-arboxyfluorescein (6-FAM) 5'-labeled reporter sequence-specific primer (2 min at 95 C, 20 s at 68 C and 10 min at 72 C) and these products were digested with 5U of HpaI (New England Biolabs) for 2h at 37 C. The fragments were purified using Qiaquick PCR columns (Qiagen), analyzed on an ABI 3130xL genetic analyzer (Applied Biosystems) with peak positions identified by using a set of X-rhodamine (ROX)-labeled MapMarker1000 molecular weight standards (BioVentures). The raw capillary electrophoresis data was processed using Attagraph software (Attagene).
SMILES,outcome,AC50
OCC(F)(F)C(F)(F)C(F)(F)C(F)(F)C(F)(F)C(F)(F)F,inactive,–
Cc1cccc(N(C)C)c1,inactive,–
O=S(=O)(O)C(F)(F)C(F)(F)C(F)(F)C(F)(F)C(F)(F)C(F)(F)C(F)(F)F,inactive,–
O=C(O)C(F)(OC(F)(F)C(F)(OC(F)(F)C(F)(OC(F)(F)C(F)(F)C(F)(F)F)C(F)(F)F)C(F)(F)F)C(F)(F)F (stereo not given),inactive,–
O=C(O)C(F)(F)C(F)(F)C(F)(F)C(F)(F)C(F)(F)C(F)(F)C(F)(F)C(F)(F)Cl,inactive,–
OCCCC(F)(F)C(F)(F)C(F)(F)C(F)(F)C(F)(F)C(F)(F)C(F)(F)F,inactive,96.3 µM (active)
CCCCC(CC)COP(=O)(O)OCC(CC)CCCC (stereo not given),inactive,–
CCCCCCC(C)OC(=O)CCCCC(=O)OC(C)CCCCCC (stereo not given),inactive,–
CC(C)OC(=O)c1ccccc1C(=O)OC(C)C,inactive,–
Nc1ccc(S(=O)(=O)Nc2nccs2)cc1,inactive,–
FC(F)(F)C(F)(F)C(F)(F)C(F)(F)C(F)(F)C(F)(F)C(F)(F)Br,inactive,–
O=C(Cl)C(F)(F)C(F)(F)C(F)(F)C(F)(F)C(F)(F)C(F)(F)C(F)(F)C(F)(F)F,inactive,–
C=C(C)C(=O)OCCC(F)(F)C(F)(F)C(F)(F)C(F)(F)C(F)(C(F)(F)F)C(F)(F)F,inactive,–
COC(=O)CCC(F)(F)C(F)(F)C(F)(F)C(F)(F)F,inactive,–
FC(F)(F)C(F)(F)C(F)(F)C(F)(F)CCI,inactive,–
FC1CC(F)(F)C(F)(F)C1(F)F (stereo not given),inactive,–
C(=C(c1ccccc1)c1ccccc1)c1ccccc1,inactive,–
O=S(=O)(OCCOC(F)(F)F)C(F)(F)F,inactive,–
CC(C)(C)C(=O)CC(=O)C(F)(F)C(F)(F)C(F)(F)F,inactive,–
C=C(C)C(=O)OCC(F)(F)C(F)(F)C(F)(F)C(F)(F)C(F)(F)C(F)(F)C(F)(F)F,inactive,–

SMILES,outcome,AC50
C=CC/C=C/C/C=C/C/C=C/C,inactive,–
CC(CCl)OP(=O)(OC(C)CCl)OC(C)CCl (stereo not given),inactive,–
CCCCNc1ccccc1,inactive,–
CCC(=O)OCCc1ccccc1,inactive,–
CC(C)(C)c1ccc(OC2CCCCC2O)cc1 (stereo not given),inactive,–
Nc1ccc(Oc2cccc(Oc3ccc(N)cc3)c2)cc1,–,181 µM (active)
FC(F)(F)C(F)(F)C(F)(F)C(F)(F)C(F)(F)C(F)(F)CCS,inactive,–
O=C(OCCOCCOCCOC(=O)c1ccccc1)c1ccccc1,inactive,–
O[Si](c1ccccc1)(c1ccccc1)c1ccccc1,inactive,–
CC(C)=CCCC(C)CCOC(=O)C(C)C (stereo not given),inactive,–
C=CC(=O)OCC(F)(F)C(F)(F)C(F)(F)C(F)(F)C(F)(F)C(F)(F)C(F)(F)F,inactive,–
CCCCCCCCC(F)(F)C(F)(F)C(F)(F)C(F)(F)C(F)(F)C(F)(F)F,inactive,–
OCC(F)(F)C(F)(F)C(F)(F)C(F)(F)C(F)(F)C(F)F,inactive,–
O=C(O)C(F)(F)C(F)(F)C(F)(F)C(F)(F)F,inactive,–
CC(=O)Nc1ccc(N=Nc2cc(C)ccc2O)cc1,inactive,–
O=C(O)C(F)(OC(F)(F)C(F)(OC(F)(F)C(F)(F)C(F)(F)F)C(F)(F)F)C(F)(F)F (stereo not given),inactive,–
O=C(O)C(F)(F)C(F)(F)C(F)(F)C(F)(F)C(F)(F)C(F)(F)C(F)(F)C(F)(F)C(F)(F)C(F)(F)C(F)(F)C(F)(F)F,inactive,–
CCCCOc1ccc(N)cc1,inactive,–
O=C(O)C(F)(F)C(F)(F)C(F)(F)C(F)(F)C(F)(F)C(F)(F)C(F)(F)C(F)(F)C(F)(F)C(F)(F)C(F)(F)C(F)(F)C(F)(F)F,inactive,–
